According to PubChem BioAssay AID686971 (National Center for Advancing Translational Sciences (NCATS), 2013):
Out of some 360,000 compounds screened, about 7,500 (2.1%) were called active. A call without a number means that no potency is given here. Inconclusive results (about 8%) are left out. The call rests on the fitted dose curve; in most records, active means well fitted cell-killing curve with a large enough effect; inconclusive means small, poorly fitted or top-dose-only effect, or effect the other way, or another doubt; inactive means no such curve, though single readings can be large or run the other way. The full list was thinned out, with actives kept by preference.

Experiment: qHTS for induction of synthetic lethality in tumor cells producing 2HG: qHTS for the HT-1080-IDH1KD cell line
Conditions: HT-1080 IDH1 knockdown viability, ATP luminescence, 48 h; series mostly up to 46.1 µM
In short: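 HT-1080-IDH1KD cells (IDH1 knocked down), 750/well in RPMI with 5% FBS, treated with compound 48 h at 37 degrees C. Viability by CellTiter-Glo luminescence, normalised to DMSO and no-cell wells; concentration-response curves classed.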
Potency means the concentration at half of the fitted maximal effect.

Compound | Potency
CCOC(=O)C1CCCN(C(=O)c2ccc(N(C)C)cc2)CC1 (centres undefined) | inactive
Cc1cc(C)nc(S/C=C/C(=O)c2ccccc2)n1 | 3.66 µM (active)
O=C(Nc1ccccc1)c1ccccc1OCc1ccccc1 | inactive
CCCSc1nc(NCc2ccco2)c2c3c(sc2n1)COC(C)(CC)C3 (centres undefined) | inactive
O=C(Nc1ccc(Cl)cn1)c1ccccc1-c1ccccc1 | inactive
CC(=O)NC1=NN(C(C)=O)C(C)(c2ccc(Cl)s2)S1 (centres undefined) | 2.31 µM (active)
CC1=C(C(=O)N2CCOCC2)CC(CC(=O)NCc2ccco2)C(=O)N1Cc1ccc(F)cc1 (centres undefined) | inactive
Oc1ccc(N=Nc2nccs2)c(O)c1 | 4.11 µM (active)
CCOc1cc(/C=N/n2cnnc2)c(Br)cc1O | inactive
Nc1ncnc2c1ncn2[C@@H]1O[C@H](C(=O)N2CCSC2)[C@@H](O)[C@H]1O | inactive
CCN(CC)C(=O)C1=C(C)N(Cc2ccc(OC)cc2)C(=O)C(CC(=O)NCc2ccco2)C1 (centres undefined) | inactive
O=C(Nc1ccc(F)cc1)C(CCc1ccccc1)N1CCN(CC(=O)N2CCCC2)CC1 (centres undefined) | inactive
COc1ccc(NC(=O)CNC(=O)Cc2ccccc2)cc1OC | inactive
COCCCn1c(C(=O)NC2CCCCC2)cc2c(=O)n3cccc(C)c3nc21 | inactive
C=CCSc1nc2c(c(=O)[nH]c(=O)n2C)n1Cc1ccccc1 | inactive
CCc1nc2c(OCc3ccc(C(=O)OC)cc3)cccn2c1N(C)C(=O)C(C)C | inactive
O=C(COc1cccc(Cl)c1)NCc1ccccc1 | inactive
N#Cc1c(NC(=O)C2CCCO2)sc2c1CCCCC2 (centres undefined) | inactive
Cc1cc(Br)cn2c(Cc3ccccc3C(F)(F)F)c(-c3ccc(Cl)cc3)nc12 | inactive
COc1cc(C(=O)Nn2c(CC(C)C)nc3ccccc3c2=O)cc(OC)c1OC | inactive
C[C@H]1COc2cc(N3CCSCC3)ccc2S(=O)(=O)N1 | inactive
O=C(NCc1ccccc1)C1c2ccccc2OCC(=O)N1CCCN1CCOCC1 (centres undefined) | inactive

Compound | Potency
CCOC(=O)Cc1ncccc1C(=O)Nc1ccc(OC(F)(F)F)cc1 | 20.6 µM (active)
Cn1c(CCN2CCN(c3ccccn3)CC2)nc2cc(NS(=O)(=O)c3ccc(F)cc3)ccc21 | inactive
Cc1ccc(F)c(S(=O)(=O)NC(=O)C2(C)CCN2C(=O)CCc2cccs2)c1 (centres undefined) | inactive
COc1ccc(C(=O)NCC2CCCO2)cc1S(=O)(=O)NCc1ccc(Cl)cc1 (centres undefined) | inactive
CCc1ccc(NC(=O)Cn2nnc(C(=O)NCc3ccc(OC)cc3)c2N)cc1 | inactive
CCn1c(SCC(=O)N2CCCC2=O)nc2ccccc21 | inactive
CC(=O)N1C[C@@H](CO)[C@@H](N(C)C(=O)c2ccco2)C[C@H]1c1ccccc1 | inactive
O=C(Oc1ccc(-c2nc(-c3ccccn3)no2)cc1)c1ccccc1 | 2.31 µM (active)
Cc1ccc(-c2nn(-c3ccccc3)cc2C(=O)NCCCN2CCCC2=O)cc1 | inactive
CCc1noc(C)c1C(=O)OCC(=O)c1ccc(NC(=O)CC(C)C)cc1 | inactive
CC(C)(O)C(=O)NN(C(=O)c1ccccc1)c1cccc(Br)c1 | inactive
Nc1ncnc2c1ncn2[C@@H]1O[C@H](C(=O)NCC(F)(F)F)[C@@H](O)[C@H]1O | inactive
O=C(NCc1ccc(F)cc1)c1cc(C2CCCCN2C(=O)c2cccs2)on1 (centres undefined) | inactive
O=C1[C@@H](c2ccccc2)[C@@H](c2ccccc2)N1c1cccnc1 | 16.4 µM (active)
O=C(NCc1ccccc1)C(c1ccc(F)cc1)N1CCN(C(=O)C2CCCO2)CC1 (centres undefined) | inactive
CCC(C(=O)NCc1ccccc1)n1c(Cc2cc(F)cc(F)c2)nc2ccccc21 (centres undefined) | inactive
Cc1ccc2nc(-c3ccncc3)cc(C(=O)Nc3ccc4c(c3)OCCO4)c2c1 | 9.2 µM (active)
COC(=O)[C@@]1(Cc2ccc(F)cc2)[C@H]2c3cc(C(=O)N4CCCC4)n(C[C@H](O)CO)c3C[C@H]2CN1C(=O)c1ccccc1 | inactive
COc1cccc(/C=N\NC(=O)C2=NNC(=O)C2C)c1O (centres undefined) | 25.9 µM (active)
CC(C)OC(=O)CC(=O)CC(O)c1cccc([N+](=O)[O-])c1 (centres undefined) | inactive
CCCNC(=O)C1(C)CCN(C(=O)c2ccc(F)cc2Cl)C1 (centres undefined) | inactive
Oc1c(C(c2ccccn2)N2CCOCC2)ccc2cccnc12 (centres undefined) | 0.251 µM (active)

Compound | Potency
NC(=O)N1CCCC1C(=O)Nc1ccc(Cl)c(Cl)c1 (centres undefined) | inactive
CN(C)c1nc(=Nc2cccc(Cl)c2)ss1 | inactive
Cc1ccc(Cc2c(-c3ccccc3)nc3ccc(Cl)cn23)cc1 | inactive
CSc1ccc(CNC(=O)C2(C)CCCN2C)cc1 (centres undefined) | inactive
CCc1cccc(CC)c1N1C(=O)CC(Sc2ccccc2N)C1=O (centres undefined) | inactive
O=C(NCCN1CCOCC1)c1ccc2c(c1)N(Cc1cccc(Cl)c1)C(=O)c1ccccc1S2(=O)=O | inactive
C[C@@H]1CN([C@@H](C)CO)C(=O)CCCn2nncc2CO[C@H]1CN(C)C(=O)Nc1ccc(C(F)(F)F)cc1 | inactive
CO[C@@H]1CN(C)C(=O)c2cc(NC(=O)Nc3cc(F)ccc3F)ccc2OC[C@H](C)N(C(=O)c2ccccn2)C[C@@H]1C | inactive
CC(C)n1cnc2c(Nc3cccc(Cl)c3)nc(N(CCO)CCCO)nc21 | 14.6 µM (active)
OC[C@@H]1CN(Cc2cccs2)C[C@H](n2cnc3c(Nc4ccccc4)ncnc32)O1 | inactive
COc1cc(/C=N/NC(=O)c2ccoc2C)ccc1OCCN1CCCCC1 | inactive
C[C@@H]1CC[C@@]2(OC1)O[C@H]1C[C@H]3[C@@H]4CC=C5C[C@@H](O)[C@H](O)C[C@]5(C)C4CC[C@]3(C)[C@H]1[C@@H]2C (some centres undefined) | inactive
Cc1ccccc1NC(=O)Cc1nc(COC(=O)C(C)(C)Oc2ccc(Cl)cc2)cs1 | inactive
Cc1occc1C(=O)NNC(=S)NCC(C)C | inactive
Cc1cccc(C)c1-n1nnnc1C(CCc1ccccc1)N1CCN(C/C=C/c2ccccc2)CC1 (centres undefined) | inactive
CCOc1ccccc1NC(=O)Cn1nnc(C(=O)NCc2cccs2)c1N | 0.411 µM (active)
Cc1ccc(-c2csc(-c3c[nH]c4ccccc34)n2)cc1 | inactive
COc1cccc(/C=C2\C=C(c3ccc(C)cc3)OC2=O)c1OC(C)=O | inactive
O=C(OCc1cn([C@H]2C[C@H](c3ccccc3)N(C(=O)c3cccs3)C[C@@H]2O)nn1)c1ccccc1 | inactive
Nc1nc(Nc2ccccc2F)nc(NC2CCCCC2)c1[N+](=O)[O-] | 18.4 µM (active)
